An excerpt weighted towards active compounds, which were near 1.7% of everything screened.
Cardio protect: myocardial damage modulation in H9c2 cells | H9c2 cardiomyocytes, H2O2 injury protection, ATPLite, 2 h | actives 0.63% (n = 360,000) | AID 588492 | protection from H2O2 cell death, % at 20 µM;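 active = compounds giving at least 50% protection of heart cells from peroxide-induced death in the single-dose screen, raw or plate-pattern-corrected value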
aDG glyco act: increases alpha dystroglycan glycosylation; Pro5-aDG cells, alpha-DG glycosylation AlphaScreen (IIH6); 0% Pro5, 100% B10-LARGE cell signal; activation, % at 10 µM; actives 0.22% (n = 360,000); AID 624168;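 active = activation of at least 8% versus controls, or a plate z-score of at least 8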;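 also: Pro5 are CHO cells carrying HIG-tagged alpha-DG that lacks glycosylation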
ARNT-TACC3 inh: ARNT/TACC3 interaction disruption; AlphaScreen His-ARNT PAS-B/GST-TACC3 binding, luminescence; TACC3 fragment carries E629A point mutation; actives 0.66% (n = 390,000); inhibition, % at 9.99 µM;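 active = mean inhibition of replicates at least 50% and at least half of replicates each reaching 50%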
Vif imaging: inhibitors of HIV Vif | HEK293T cells, Vif self-association by quenched fluorescence, imaging, 24 h | inhibition, % at 7.49 µM | actives 0.35% (n = 340,000) | AID 602346; in the data active = inhibition above about 50%, passing the limit was not always enough
N-glyco inh: N-linked glycosylation inhibition; D54 ERlucT glycosylation luciferase reporter, 24 h; percent of 100 nM tunicamycin response; reporter increase, % at 12.5 µM; actives 0.23% (n = 360,000);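 active = mean luciferase reporter signal, scaled so untreated is 0 and the glycosylation-blocking control 100, at or above a set limit in every replicate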;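 also: luciferase carries N-glycosylation sites so blocking glycosylation raises the light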
Large screens that a line does not name were inactive.

COc1ccc(OCCN2CCC(C(=O)NC(c3ccccn3)c3ccccc3OC)CC2)cc1 (stereo not given)	Vif imaging 51 (no result: ARNT-TACC3 inh)
C[C@H]1CN([C@@H](C)CO)S(=O)(=O)c2ccc(C#CC3CCCC3)cc2O[C@H]1CN(C)C(=O)C1CC1	none (no result: Cardio protect, aDG glyco act, Vif imaging, N-glyco inh)
O=C(NCCCN1CCOCC1)C(=O)N/N=C/c1ccccc1Cl	none
COc1ccccc1N(CC(=O)NCCSc1ccccc1)S(=O)(=O)c1ccccc1	none
O=C(Oc1ccccc1)c1cc(O)c(O)c(O)c1	Cardio protect 75 (no result: ARNT-TACC3 inh, Vif imaging)
Cn1c(N)c(C(C[N+](=O)[O-])c2c(F)cccc2Cl)c(=O)n(C)c1=O (stereo not given)	none
COc1cccc(/C=N/NC(=O)c2cnccn2)c1O	ARNT-TACC3 inh 58
N#Cc1ccccc1Cn1cc(/C=N/Nc2ccc([N+](=O)[O-])cn2)c2ccccc21	Vif imaging 158.3
NC1=C(Br)C(=O)c2ccccc2C1=O	aDG glyco act 3.9
O=C(CN1CCOc2ccccc21)NCc1ccco1	none
Cc1ccccc1S(=O)(=O)NC(=O)C1(C)CCN1C(=O)CCc1cccs1 (stereo not given)	Vif imaging 67.7 (no result: ARNT-TACC3 inh)
O=C(N/N=C/c1c(-c2ccccc2)[nH]c2ccccc12)c1cccnc1	N-glyco inh inconclusive
CCCOc1ccc(CSc2nc3ccccc3[nH]2)cc1	aDG glyco act 4.4
O=C(CSc1ccc2nnc(-c3ccccn3)n2n1)Nc1ccc2c(c1)OCO2	ARNT-TACC3 inh 51.0
Cc1cc(S(=O)(=O)N2CCOCC2)ccc1OCC(=O)NCCN1CCOCC1	Vif imaging 71.3
O=C(Nc1ccc2nc(N3CCOCC3)sc2c1)c1cc2ccccc2o1	Cardio protect 68 (no result: ARNT-TACC3 inh)
Cc1cccc(OCCn2c(NC(=O)c3ccco3)nc3ccccc32)c1	Cardio protect 62
CCCNC(=O)c1ccc2c(=O)c(O)c(-c3ccc(C)cc3)[nH]c2c1	Cardio protect 54
CC(=O)Nc1cccc(-c2cc(NC=O)c3ncc(-c4ccc(C(C)=O)cc4)n3c2)c1	Cardio protect 92.8 (no result: ARNT-TACC3 inh)
COC(=O)c1ccc(OCC2c3cc(OC)c(OC)cc3CCN2C(=O)c2ccco2)cc1 (stereo not given)	Vif imaging 69
CO[C@@H]1CN(C)C(=O)c2ccc(NS(=O)(=O)c3ccc(F)cc3)cc2OC[C@H](C)NC[C@@H]1C	none (no result: Cardio protect, aDG glyco act, Vif imaging, N-glyco inh)
C[C@@H](NC(=O)C[C@H]1C[C@@H]2c3cc(NC(=O)CC4CC4)ccc3O[C@@H]2[C@@H](CO)O1)c1ccccc1	none (no result: Cardio protect, aDG glyco act, Vif imaging, N-glyco inh)
CN(C)S(=O)(=O)c1cccc(C(=O)NC2CCSc3ccccc32)c1 (stereo not given)	Vif imaging 99
C[C@H]1CN([C@@H](C)CO)C(=O)c2cc(NC(=O)Cc3cn(C)c4ccccc34)ccc2O[C@H]1CN(C)S(=O)(=O)c1cccs1	none (no result: Cardio protect, aDG glyco act, Vif imaging, N-glyco inh)
COc1ccc2[nH]c(CN3CCN(C(C)C)C(CCO)C3)c(C)c2c1 (stereo not given)	Vif imaging 64.2
O=C(C[C@H]1CC[C@@H](NC(=O)Nc2cc(F)ccc2F)[C@H](CO)O1)Nc1ccc(-c2ccccc2)cc1	ARNT-TACC3 inh 48 (no result: Cardio protect, aDG glyco act, Vif imaging, N-glyco inh)
COc1cc(/C=C2\SC(=S)N(CCC(=O)Nc3cccc(O)c3)C2=O)cc(OC)c1OC	Cardio protect 67.1
COc1cccc(S(=O)(=O)Nc2ccc3c(c2)[C@@H]2C[C@@H](CC(=O)O)O[C@@H](CO)[C@@H]2O3)c1	none (no result: Cardio protect, aDG glyco act, Vif imaging, N-glyco inh)
CCCC(=O)NC(c1cccs1)c1cc(Cl)c2cccnc2c1O (stereo not given)	none
CN(C)CC(=O)N1[C@H](C#N)[C@@H](c2ccc(C#Cc3cccnc3)cc2)[C@H]1CO	none (no result: Cardio protect, aDG glyco act, Vif imaging, N-glyco inh)
NC(=O)C1CCCN(C(=O)c2cccc(S(=O)(=O)N3CCCCCC3)c2)C1 (stereo not given)	none
Cc1cc(C)c2cc(C#N)c(NCCCNC(=O)c3ccncc3)nc2c1	none (no result: ARNT-TACC3 inh)
COC1(OC)N=C(N)C2(C#N)C(c3ccccc3)NC(C)=CC12C#N (stereo not given)	ARNT-TACC3 inh 57.2
CCN(CC)CC(=O)Nc1cccc2c1C(=O)c1ccccc1C2=O	none
CNC(=O)C[C@H]1CC[C@H]2[C@@H](COC[C@H](O)CN2C(=O)c2ccccn2)O1	none (no result: Cardio protect, aDG glyco act, Vif imaging, N-glyco inh)
Cc1cc(C(=O)N/N=C/c2c3ccccc3cc3ccccc23)n[nH]1	Vif imaging inconclusive, N-glyco inh 45
C[C@H](CO)N1C[C@H](C)[C@H](CN(C)S(=O)(=O)c2cn(C)cn2)OCc2cn(nn2)CCCC1=O	none (no result: Cardio protect, aDG glyco act, Vif imaging, N-glyco inh)
C/C=C/c1cnc2c(c1)C(=O)N([C@@H](C)CO)C[C@H](C)[C@H](CN(C)C(=O)C1CCOCC1)O2	none (no result: Cardio protect, aDG glyco act, Vif imaging, N-glyco inh)
O=C(/C=C/c1ccc([N+](=O)[O-])s1)N1CCCC1	none
O=C(NC(c1ccccc1)c1ccccc1)c1cccc(S(=O)(=O)NCc2ccccc2)c1	ARNT-TACC3 inh active
Cc1noc(C)c1S(=O)(=O)Nc1ccc2c(c1)C(=O)N([C@@H](C)CO)C[C@H](C)[C@@H](CN(C)Cc1ccc(C(F)(F)F)cc1)O2	none (no result: Cardio protect, aDG glyco act, Vif imaging, N-glyco inh)
CC(=O)N/N=C/c1cc(C)n(-c2ccc(Br)cc2)c1C	none
C[C@H]1CN([C@@H](C)CO)C(=O)c2cc(NC(=O)NC3CCCCC3)ccc2O[C@@H]1CN(C)S(=O)(=O)c1cn(C)cn1	none (no result: Cardio protect, aDG glyco act, Vif imaging, N-glyco inh)
N#Cc1cc2c(=O)n3ccccc3nc2n(-c2ccccc2Cl)c1=O	Vif imaging 154
CCC(=O)N1C[C@@H](C)[C@H](OC)CN(C)C(=O)c2ccc(NC(=O)Nc3cccc(F)c3)cc2OC[C@@H]1C	none (no result: Cardio protect, aDG glyco act, Vif imaging, N-glyco inh)
CC(C)CCNC(=O)CCc1nnc(COc2ccccc2)o1	Vif imaging 86
N#Cc1ccccc1OCC(=O)Nc1nc(-c2ccccn2)cs1	Cardio protect 63.1 (no result: ARNT-TACC3 inh)
Cc1ncc(CO)c2c1Oc1nc(-c3ccccc3)nc(SCC(=O)Nc3cccc(O)c3)c1C2	Cardio protect 63
Cc1ccc(S(=O)(=O)N(C)C[C@H]2Oc3ccc(NC(=O)CCC(F)(F)F)cc3CC(=O)N([C@H](C)CO)C[C@@H]2C)cc1	none (no result: Cardio protect, aDG glyco act, Vif imaging, N-glyco inh)
C[C@H]1CN([C@@H](C)CO)C(=O)CCCn2cc(nn2)CO[C@H]1CN(C)Cc1ccc2cccnc2c1	none (no result: Cardio protect, aDG glyco act, Vif imaging, N-glyco inh)
Cc1cc(NC(=O)COc2nnc(-c3ccccc3)c3ccccc23)no1	Cardio protect 48
COc1cc(C(=O)N/N=C/c2sc(N3CCOCC3)nc2-c2ccccc2)cc(OC)c1OC	Cardio protect 66
CCOC(=O)C1CCN(C(=O)c2ccc3c(=O)n4nc(Nc5cc(C)ccc5C)sc4nc3c2)CC1	none
CCCNC(=O)[C@H]1[C@H](CO)[C@H]2Cn3c(ccc(C4=CCCC4)c3=O)[C@H]2N1Cc1ccccc1	none (no result: Cardio protect, aDG glyco act, Vif imaging, N-glyco inh)

Screens: PubChem, several laboratories
